Results as given in the supplement of paper PMC12494721.
Structures can show the parent of a compound that is named as a salt.

Experiments:
Details in all cases: 20 µM; incubation time: 27 h, anaerobic, 37 °C;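 for the amine columns active = adjusted P below 0.05 in both replicates with a change the same way and a mean fold change under 0.8 or over 1.25; inactive = the rest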
[1] = tested on: Clostridium sporogenes DSM 1664; assay: growth (OD595) fold change vs plate DMSO controls (fold change (ratio)); higher = more growth
Summary of the method: (§1)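 The measure reported is growth, taken as fold change against the median of DMSO controls on the same plate. Anaerobic mGAM cultures in 96-well plates (27 h, 37 °C) were read at 595 nm, blank-subtracted, corrected for compound background using 20 µM compound solutions in water, and multiplied by a calibration factor of 5 to give OD. Any fold change above 1.5 became NA, and 2 biological replicates were averaged.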

Escherichia coli IAI1 [2] = assay: as above
Summary of the method: as §1

[3] = tested on: Klebsiella aerogenes DSM 30053; assay: as above
Summary of the method: as §1

[4] = tested on: Ruminococcus gnavus DSM 108212; assay: as above
Summary of the method: as §1

[5] = tested on: Klebsiella aerogenes DSM 30053; assay: fold change of Histamine concentration vs plate DMSO controls (fold change (ratio)); higher = more amine produced, active = hit call of the paper (significant change in both replicates, either direction)
Summary of the method: (§2)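 Each value is the fold change relative to DMSO-only wells on the same plate. Four gut bacterial strains were grown anaerobically in mGAM at 37 °C for 27 h in 80 µL wells, starting at OD 0.1 before a 1:1 dilution, with compounds at 20 µM final (sweeteners 50 µM). Whole cultures were extracted with cold acetonitrile/methanol containing 0.1% formic acid, centrifuged, and amines were quantified by LC–triple-quadrupole MS (dynamic MRM) against external calibration curves with within-batch drift correction. Values are means of 2 biological replicates.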

[6] = tested on: Clostridium sporogenes DSM 1664; assay: fold change of Tryptamine concentration vs plate DMSO controls (fold change (ratio)); higher = more amine produced, active = hit call of the paper (significant change in both replicates, either direction)
Summary of the method: as §2

[7] = tested on: Ruminococcus gnavus DSM 108212; assay: as above
Summary of the method: as §2

Escherichia coli IAI1 [8] = assay: fold change of Putrescine concentration vs plate DMSO controls (fold change (ratio)); higher = more amine produced, active = hit call of the paper (significant change in both replicates, either direction)
Summary of the method: as §2

[9] = tested on: Klebsiella aerogenes DSM 30053; assay: as above
Summary of the method: as §2

Escherichia coli IAI1 [10] = assay: fold change of Cadaverine concentration vs plate DMSO controls (fold change (ratio)); higher = more amine produced, active = hit call of the paper (significant change in both replicates, either direction)
Summary of the method: as §2

[11] = tested on: Klebsiella aerogenes DSM 30053; assay: as above
Summary of the method: as §2

[12] = tested on: Ruminococcus gnavus DSM 108212; assay: fold change of 2-Phenylethylamine concentration vs plate DMSO controls (fold change (ratio)); higher = more amine produced, active = hit call of the paper (significant change in both replicates, either direction)
Summary of the method: as §2

SMILES | growth [1] | growth (Escherichia coli IAI1 [2]) | growth [3] | growth [4] | fold change of Histamine concentration [5] | fold change of Tryptamine concentration [6] | fold change of Tryptamine concentration [7] | fold change of Putrescine concentration (Escherichia coli IAI1 [8]) | fold change of Putrescine concentration [9] | fold change of Cadaverine concentration (Escherichia coli IAI1 [10]) | fold change of Cadaverine concentration [11] | fold change of 2-Phenylethylamine concentration [12]
CCC1(C)CC(=O)NC(=O)C1 [Bemegride] | 1.08 | 1.06 | 1.04 | 0.973 | 0.98 (inactive) | 1.04 (inactive) | 1.03 (inactive) | 0.985 (inactive) | 0.981 (inactive) | 0.986 (inactive) | 0.991 (inactive) | 1.03 (inactive)
O=C1c2ccccc2C(=O)N1SC(Cl)(Cl)Cl | 1.06 | 1 | 0.997 | 0.937 | 1 (inactive) | 0.983 (inactive) | 0.999 (inactive) | 1.05 (inactive) | 1 (inactive) | 0.969 (inactive) | 0.988 (inactive) | 0.999 (inactive)
Cc1ccc(/N=C/N(C)/C=N/c2ccc(C)cc2C)c(C)c1 | 0.953 | 1.05 | 1.03 | 1.06 | 1.03 (inactive) | 0.98 (inactive) | 0.939 (inactive) | 0.981 (inactive) | 1.01 (inactive) | 1.01 (inactive) | 0.991 (inactive) | 0.926 (inactive)
COc1ccc(-c2ccccc2)cc1NNC(=O)OC(C)C | 1.14 | 0.997 | 1 | 1.12 | 0.998 (inactive) | 0.997 (inactive) | 0.968 (inactive) | 0.991 (inactive) | 1 (inactive) | 1.03 (inactive) | 0.984 (inactive) | 0.922 (inactive)
CO/N=C(/C(=O)OC)c1ccccc1CO/N=C(\C)c1cccc(C(F)(F)F)c1 | 0.917 | 1.01 | 0.98 | 1.1 | 1.02 (inactive) | 0.956 (inactive) | 0.991 (inactive) | 0.982 (inactive) | 0.987 (inactive) | 0.95 (inactive) | 1.02 (inactive) | 0.951 (inactive)
NCC(O)c1ccc(O)cc1 (centres undefined) [Octopamine hydrochloride] | 0.798 | 1.03 | 0.986 | 0.994 | 1.04 (inactive) | 1.04 (inactive) | 0.937 (inactive) | 1.11 (inactive) | 1.02 (inactive) | 1.01 (inactive) | 1 (inactive) | 0.875 (inactive)
CCCC(C)(COC(N)=O)COC(=O)NC(C)C (centres undefined) [Carisoprodol] | 1.03 | 1.01 | 1.01 | 0.919 | 1.03 (inactive) | 1.01 (inactive) | 1.02 (inactive) | 1.02 (inactive) | 1 (inactive) | 1.02 (inactive) | 1 (inactive) | 1.05 (inactive)
COCC(=O)N(c1c(C)cccc1C)[C@H](C)C(=O)OC | 0.945 | 1.01 | 1.03 | 0.974 | 1 (inactive) | 1.01 (inactive) | 1.02 (inactive) | 1.02 (inactive) | 0.996 (inactive) | 0.99 (inactive) | 1.01 (inactive) | 1.05 (inactive)
CS(=O)(=O)c1ccc(C(=O)C2C(=O)CCCC2=O)c([N+](=O)[O-])c1 | 1.1 | 1.02 | 1 | 1.02 | 1.02 (inactive) | 0.928 (inactive) | 1 (inactive) | 0.929 (inactive) | 0.946 (inactive) | 0.973 (inactive) | 1.08 (inactive) | 0.999 (inactive)
CCCCc1c(C)nc(NCC)nc1OS(=O)(=O)N(C)C | 0.862 | 1.04 | 0.957 | 0.952 | 1.03 (inactive) | 1.06 (inactive) | 0.959 (inactive) | 0.985 (inactive) | 0.995 (inactive) | 1.01 (inactive) | 0.998 (inactive) | 0.996 (inactive)
CC(C)c1cccc(C(C)C)c1O [Propofol] | 1.24 | 1.01 | 1 | 1.03 | 1.05 (inactive) | 0.931 (inactive) | 0.964 (inactive) | 0.865 (inactive) | 1.01 (inactive) | 1.34 (active) | 0.989 (inactive) | 0.908 (inactive)
CN(C)C(=O)Oc1ccc[n+](C)c1 [Pyridostigmine iodide] | 1.02 | 0.975 | 1 | 0.901 | 1.05 (inactive) | 0.975 (inactive) | 1.01 (inactive) | 0.993 (inactive) | 0.98 (inactive) | 1.01 (inactive) | 1.03 (inactive) | 1.02 (inactive)
Oc1ccc(C(c2ccc(O)cc2)(C(F)(F)F)C(F)(F)F)cc1 [Bisphenol AF] | 1.04 | 1.07 | 0.956 | 0.983 | 1.08 (inactive) | 0.718 (inactive) | 0.717 (active) | 1.01 (inactive) | 0.989 (inactive) | 1.03 (inactive) | 0.99 (inactive) | 0.723 (inactive)
COP(=O)(OC)OC=C(Cl)Cl | 1.05 | 1.03 | 0.995 | 1.07 | 0.89 (inactive) | 1.05 (inactive) | 1.06 (inactive) | 0.985 (inactive) | 0.921 (inactive) | 0.964 (inactive) | 1.06 (inactive) | 1.07 (inactive)
CN/C(=N\[N+](=O)[O-])NCc1cnc(Cl)s1 | 0.943 | 0.968 | 0.989 | 0.944 | 1.01 (inactive) | 0.953 (inactive) | 0.989 (inactive) | 0.98 (inactive) | 1 (inactive) | 1.07 (inactive) | 0.994 (inactive) | 1 (inactive)
Oc1cc(Cl)ccc1Oc1ccc(Cl)cc1Cl [Triclosan] | 0.874 | 0.0332 | 0.299 | 1.21 | 0.0779 (active) | 0.699 (inactive) | 0.715 (active) | 0.258 (active) | 0.248 (active) | 1.13 (inactive) | 0.828 (inactive) | 0.734 (active)
CCc1cnc(C2=NC(C)(C(C)C)C(=O)N2)c(C(=O)O)c1 (centres undefined) | 1 | 1.06 | 0.985 | 1.09 | 1 (inactive) | 0.954 (inactive) | 1.01 (inactive) | 1.03 (inactive) | 1.02 (inactive) | 0.991 (inactive) | 0.993 (inactive) | 0.984 (inactive)
CCOCN(C(=O)CCl)c1c(C)cccc1CC | 0.867 | 1.01 | 0.997 | 1.08 | 1.01 (inactive) | 1.06 (inactive) | 1.01 (inactive) | 0.901 (inactive) | 0.941 (inactive) | 0.88 (inactive) | 1 (inactive) | 1.02 (inactive)
CNC(=O)ON=C(C)SC | 1.01 | 0.969 | 1 | 0.984 | 1.04 (inactive) | 1.06 (inactive) | 1.06 (inactive) | 1 (inactive) | 0.967 (inactive) | 0.892 (inactive) | 1 (inactive) | 1.09 (inactive)
NC(=O)OCCCc1ccccc1 [Phenprobamate] | 0.892 | 0.995 | 0.992 | 0.943 | 0.97 (inactive) | 0.987 (inactive) | 0.96 (inactive) | 1.34 (inactive) | 0.99 (inactive) | 0.952 (inactive) | 0.984 (inactive) | 0.943 (inactive)
O=c1[nH]c2ccccc2n1C1CCN(CCCC(c2ccc(F)cc2)c2ccc(F)cc2)CC1 [Pimozide] | 1.41 | 0.978 | 0.99 | 1.25 | 1.01 (inactive) | 0.938 (inactive) | 0.846 (inactive) | 0.979 (inactive) | 1.01 (inactive) | 0.964 (inactive) | 0.995 (inactive) | 0.898 (inactive)
C[C@]12C/C(=C/O)C(=O)C[C@@H]1CC[C@@H]1[C@@H]2CC[C@@]2(C)[C@H]1CC[C@]2(C)O [Oxymetholone] | 1.21 | 1.01 | 1 | 1.16 | 0.984 (inactive) | 0.861 (inactive) | 0.223 (active) | 1.02 (inactive) | 1.02 (inactive) | 1 (inactive) | 1.01 (inactive) | 0.271 (active)
O=C(O)C(F)(F)C(F)(F)C(F)(F)C(F)(F)C(F)(F)C(F)(F)C(F)(F)C(F)(F)F [PFNA (Perfluorononanoic acid)] | 1.04 | 1 | 1.01 | 1.05 | 1.01 (inactive) | 0.955 (inactive) | 0.968 (inactive) | 1.01 (inactive) | 0.994 (inactive) | 1.03 (inactive) | 0.982 (inactive) | 0.915 (inactive)
CCCN(CCC)C(=O)SCc1ccccc1 | 1.02 | 1 | 1.03 | 0.973 | 1.04 (inactive) | 1.02 (inactive) | 0.923 (inactive) | 1.02 (inactive) | 1.01 (inactive) | 0.995 (inactive) | 0.993 (inactive) | 0.897 (inactive)
CCC(C)(c1ccc(O)cc1)c1ccc(O)cc1 [Bisphenol B] | 1.05 | 1.04 | 0.977 | 1.02 | 1.06 (inactive) | 1.04 (inactive) | 0.962 (inactive) | 0.976 (inactive) | 0.994 (inactive) | 1 (inactive) | 0.98 (inactive) | 0.974 (inactive)
CCN(C(C)=O)c1cccc(-c2ccnc3c(C#N)cnn23)c1 [Zaleplon] | 1.07 | 0.995 | 1.05 | 1.05 | 0.987 (inactive) | 0.972 (inactive) | 1.02 (inactive) | 1.03 (inactive) | 0.992 (inactive) | 1.02 (inactive) | 1.01 (inactive) | 1.04 (inactive)
Cc1cc(C(C#N)c2ccc(Cl)cc2)c(Cl)cc1NC(=O)c1cc(I)cc(I)c1O (centres undefined) | 0 | 0.947 | 1 | 0.156 | 1.07 (inactive) | 0.0183 (active) | 0.104 (active) | 1.07 (inactive) | 1.03 (inactive) | 1.29 (active) | 1.01 (inactive) | 0.11 (active)
